Results on 40 molecules are retold here after PubChem BioAssay AID2578 (National Center for Advancing Translational Sciences (NCATS), 2010).

Calls of active or inactive are those of the source. Calls follow the shape of the dose curve; as a rule, active = well fitted curve in the direction sought with a large enough effect; inactive = no such curve, though single readings can be large or run the other way.

Sequence of Alpha-galactosidase A (Homo sapiens) (P06280 whole entry, looked up): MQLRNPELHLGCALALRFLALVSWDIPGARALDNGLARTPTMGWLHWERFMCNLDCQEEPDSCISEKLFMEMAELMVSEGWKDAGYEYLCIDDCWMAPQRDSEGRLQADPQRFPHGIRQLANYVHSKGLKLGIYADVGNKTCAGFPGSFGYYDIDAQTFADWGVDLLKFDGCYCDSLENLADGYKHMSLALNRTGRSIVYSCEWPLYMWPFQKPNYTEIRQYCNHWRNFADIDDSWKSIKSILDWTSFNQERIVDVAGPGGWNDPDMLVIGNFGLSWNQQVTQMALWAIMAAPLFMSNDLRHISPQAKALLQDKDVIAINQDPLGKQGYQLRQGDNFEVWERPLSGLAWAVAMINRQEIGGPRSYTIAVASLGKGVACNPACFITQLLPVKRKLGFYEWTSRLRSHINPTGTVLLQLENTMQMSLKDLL

The test addresses Alpha-galactosidase A (Homo sapiens) (UniProt P06280). As to the kind of experiment: qHTS Assay for Inhibitors and Activators of N370S glucocerebrosidase as a Potential Chaperone Treatment of Gaucher Disease: Alpha-Galactosidase Counterscreen. To be noted: purified enzyme, 4-MU-alpha-Gal fluorescence, 20 min; series mostly up to 57.5 µM. The text has this: NIH Chemical Genomics Center [NCGC] NIH Molecular Libraries Probe Production Centers Network [MLPCN] MLPCN Grant: MH086442-01 Assay Submitter (PI): Wei Zheng Glucocerebrosidase (GC) catalyzes the hydrolysis of beta-glucocerebroside to glucose and ceramide in lysosomes. Mutations in the glucocerebrosidase gene result in Gaucher disease, an autosomal recessive lysosomal storage disorder. Many of the mutations encountered in patients with Gaucher disease are missense alterations that may cause misfolding, decreased stability and/or mistrafficking of this lysosomal protein. […] These inhibitors include iminosugar analogs and three non-iminosugar inhibitors identified from a previous HTS of 62,000 compounds with the wild type recombinant enzyme. However, the enhancement of enzyme activity by the chaperone action of an enzyme inhibitor must be balanced against the direct inhibition of the enzyme. An enzyme activator could also function as a chaperone by binding to the enzyme and helping to correct its misfolding and mistrafficking. While activators for GC have not yet been identified, they may have better therapeutic potential than inhibitors. Therefore the discovery and development of chemical activators may provide a new strategy for the chaperone therapy. To characterize compound selectivity, selected hits from the primary screen were screened against purified alpha-galactosidase, a related sugar hydrolase. Alpha-galactosidase is a homodimeric glycoprotein that hydrolyzes the terminal alpha-galactosyl moieties from glycolipids and glycoproteins.
NCGC Assay Protocol Summary: This is a fluorogenic enzyme assay with 4-Methylumbelliferyl alpha-D-galactopyranoside as the substrate and human […] as the enzyme preparation. Upon the hydrolysis of this fluorogenic substrate, the resulting product, […]. 4-Methyllumbelliferone, can be excited at 365 nm and emits at 440 nm. This fluorescence which can be detected by a standard fluorescence plate reader. Data were normalized to the controls for basal activity (without enzyme) and 100% activity (with enzyme). In the AC50 values were determined from concentration-response data modeled with the standard Hill equation. Assay buffer: 50 mM citric acid (titrated with potassium phosphate to pH 4.5), 0.005% Tween-20, pH 4.5. (pH 4.5 is an optimal condition for this enzyme assay) 1536-well assay protocol for the human alpha-galactosidase: (1) Add 2 ul/well of enzyme (12 nM final) (2) Add 23 nL compounds in DMSO solution. The final titration was 0.7 nM to 77 uM. (3) Add 1 ul of substrate ([…]) (4) Incubate at room temperature for 20 min. (5) Add 2 ul stop solution (1M NaOH and 1M Glycine mixture, pH 10) (6) Detect the assay plate in a ViewLux plate reader (PerkinElmer) with Ex=365 nm and Em=440nm. Keywords: MLSMR, MLPCN, NIH Roadmap, qHTS, NCGC, : Alpha-galactosidase, Fabry Disease, pharmacological chaperone, chaperone therapy
In the case of `O=S(=O)(c1ccc(F)cc1)N1CCN(c2nc(-c3ccccc3)nc3ccccc23)CC1`, the call was inactive.

Consider `COc1ccc(S(=O)(=O)N2CCN(c3nc(-c4cccs4)nc4ccccc34)CC2)cc1OC`, for which the result was inactive.

Consider `O=S(=O)(c1cccc(C(F)(F)F)c1)N1CCN(c2nc(-c3cccs3)nc3ccccc23)CC1`, for which the molecule was classed as inactive.

In the case of `CC(=O)c1ccc(S(=O)(=O)N2CCN(c3nc(-c4cccs4)nc4ccccc34)CC2)cc1`, the outcome was inactive.

`Cc1ccc(S(=O)(=O)N2CCN(c3nc(-c4ccc(F)cc4)nc4cc(Cl)ccc34)CC2)cc1`: the molecule was called inactive.

Regarding `O=[N+]([O-])c1cccc(S(=O)(=O)N2CCN(c3nc(-c4cccs4)nc4ccccc34)CC2)c1`, the molecule was classed as inactive.

Consider `O=S(=O)(c1ccc(Br)cc1)N1CCN(c2nc(-c3ccccc3)nc3ccccc23)CC1`, for which the outcome was inactive.

For `O=S(=O)(c1ccccc1Cl)N1CCN(c2nc(-c3ccccc3)nc3ccccc23)CC1`, the molecule was called inactive.

With `O=S(=O)(c1ccc(Cl)cc1)N1CCN(c2nc(-c3cccs3)nc3ccccc23)CC1`, the molecule was classed as inactive.

Regarding `O=[N+]([O-])c1cccc(S(=O)(=O)N2CCN(c3nc(-c4ccccc4)nc4ccccc34)CC2)c1`, the molecule was called inactive.

In the case of `O=[N+]([O-])c1ccccc1S(=O)(=O)N1CCN(c2nc(-c3ccccc3)nc3ccccc23)CC1`, the molecule was called inactive.

On to `N#Cc1ccccc1S(=O)(=O)N1CCN(c2nc(-c3cccs3)nc3ccccc23)CC1`, for which the molecule was called inactive.

As to `COc1ccc(-c2nc(N3CCN(S(=O)(=O)c4ccccc4)CC3)c3ccccc3n2)cc1`, the molecule was called inactive.

Turning to `O=S(=O)(c1ccc(F)cc1)N1CCN(c2nc(-c3cccs3)nc3cc(Cl)ccc23)CC1`, the outcome was inactive.

Consider `O=S(=O)(c1ccc2c(c1)OCCO2)N1CCN(c2nc(-c3ccccc3)nc3ccccc23)CC1`, for which the outcome was inactive.

Regarding `O=S(=O)(c1ccc2c(c1)CCCC2)N1CCN(c2nc(-c3ccccc3)nc3ccccc23)CC1`, the result was inactive.

With `O=[N+]([O-])c1ccc(S(=O)(=O)N2CCN(c3nc(-c4cccs4)nc4ccccc34)CC2)cc1`, the outcome was inactive.

As for `O=S(=O)(c1ccccc1Cl)N1CCN(c2nc(-c3cccs3)nc3ccccc23)CC1`, the molecule was called inactive.

As to `O=S(=O)(c1cccc(Br)c1)N1CCN(c2nc(-c3cccs3)nc3ccccc23)CC1`, the result was inactive.

For `CCOC(=O)c1ccc(S(=O)(=O)N2CCN(c3nc(-c4ccccc4)nc4ccccc34)CC2)cc1`, the molecule was called inactive.

In the case of `CCOC(=O)c1ccc(S(=O)(=O)N2CCN(c3nc(-c4cccs4)nc4ccccc34)CC2)cc1`, the molecule was classed as inactive.

Regarding `O=S(=O)(c1ccc2c(c1)CCCC2)N1CCN(c2nc(-c3cccs3)nc3ccccc23)CC1`, the outcome was inactive.

`O=[N+]([O-])c1ccc(S(=O)(=O)N2CCN(c3nc(-c4ccccc4)nc4ccccc34)CC2)cc1`: the outcome was inactive.

For `O=S(=O)(c1cccc(C(F)(F)F)c1)N1CCN(c2nc(-c3ccccc3)nc3ccccc23)CC1`, the outcome was inactive.

Take `CC(=O)c1ccc(S(=O)(=O)N2CCN(c3nc(-c4ccccc4)nc4ccccc34)CC2)cc1`: the molecule was classed as inactive.

As for `NS(=O)(=O)c1ccc(S(=O)(=O)N2CCN(c3nc(-c4cccs4)nc4ccccc34)CC2)cc1`, the molecule was classed as inactive.

On to `O=S(=O)(c1ccc(C(F)(F)F)cc1)N1CCN(c2nc(-c3cccs3)nc3ccccc23)CC1`, for which the result was inactive.

For `N#Cc1ccccc1S(=O)(=O)N1CCN(c2nc(-c3ccccc3)nc3ccccc23)CC1`, the outcome was inactive.

Take `O=S(=O)(c1ccc(Cl)cc1)N1CCN(c2nc(-c3ccccc3)nc3ccccc23)CC1`: the call was inactive.

Take `O=S(=O)(c1ccccc1)N1CCN(c2nc(-c3cccs3)nc3ccccc23)CC1`: the call was inactive.

On to `O=S(=O)(c1ccc2c(c1)CCC2)N1CCN(c2nc(-c3ccccc3)nc3ccccc23)CC1`, for which the result was inactive.

As for `Cc1ccc(-c2nc(N3CCN(S(=O)(=O)c4ccc(F)cc4)CC3)c3ccc(Cl)cc3n2)cc1`, the result was inactive.

`Cc1ccc(S(=O)(=O)N2CCN(c3nc(-c4ccccc4)nc4ccccc34)CC2)cc1`: the call was inactive.

As to `NS(=O)(=O)c1ccc(S(=O)(=O)N2CCN(c3nc(-c4ccccc4)nc4ccccc34)CC2)cc1`, the result was inactive.

As for `CCOc1ccc(S(=O)(=O)N2CCN(c3nc(-c4ccccc4)nc4ccccc34)CC2)cc1OCC`, the call was inactive.

Take `O=[N+]([O-])c1ccccc1S(=O)(=O)N1CCN(c2nc(-c3cccs3)nc3ccccc23)CC1`: the result was inactive.

For `O=S(=O)(c1ccc2c(c1)OCCO2)N1CCN(c2nc(-c3cccs3)nc3ccccc23)CC1`, the molecule was called inactive.

Consider `O=S(=O)(c1ccc(Br)cc1)N1CCN(c2nc(-c3cccs3)nc3ccccc23)CC1`, for which the outcome was inactive.

For `O=S(=O)(c1ccccc1C(F)(F)F)N1CCN(c2nc(-c3ccccc3)nc3ccccc23)CC1`, the call was inactive.

In the case of `O=S(=O)(c1ccc(OC(F)(F)F)cc1)N1CCN(c2nc(-c3cccs3)nc3ccccc23)CC1`, the call was inactive.
